High-throughput results as filed in PubChem.
D1 antag: antagonists of human D1 dopamine receptor | HEK293 TREx D1 cells, calcium flux, dopamine EC80; stronger effect = lower value | actives 3.2% (n = 360,000) | P21728 | activity change, negative = inhibition, % at 10 µM; in the data active = activity change below about -30%; note: % is set by controls: 0 for no effect and ±100 for the full control effect
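Calcium flux readout: force-coupled, inducible Hek293 Trex D1 line, cells induced overnight at 30 C with tetracycline, dye-loaded 30–90 min at RT. Antagonism scored against EC80 dopamine challenge given 180 s after compound.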
TRHR agonist-1: agonists of human TRH receptor; TRHR cells, calcium flux fluo-8, FDSS agonist mode; activation, % at 2 µM; P34981; actives 0.18% (n = 360,000); AID 493084; note: 0% is about no effect
Target sequence (P34981 whole entry, looked up): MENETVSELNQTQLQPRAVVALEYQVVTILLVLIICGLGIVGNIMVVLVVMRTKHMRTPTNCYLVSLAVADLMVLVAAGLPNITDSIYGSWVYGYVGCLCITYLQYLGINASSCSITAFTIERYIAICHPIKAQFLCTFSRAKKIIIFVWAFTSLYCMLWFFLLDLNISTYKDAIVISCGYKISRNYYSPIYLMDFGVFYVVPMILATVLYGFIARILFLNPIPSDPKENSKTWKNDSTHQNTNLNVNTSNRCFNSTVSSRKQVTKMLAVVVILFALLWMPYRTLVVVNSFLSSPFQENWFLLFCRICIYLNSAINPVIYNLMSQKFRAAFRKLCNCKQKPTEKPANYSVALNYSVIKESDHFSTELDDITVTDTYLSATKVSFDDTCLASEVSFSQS
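Agonist-mode FDSS calcium read (Ex 480/Em 530, 1 s cycles) in 1536-well TRHR cells with fluo-8 dye, after 10-cycle baseline and 23 nL compound addition; TRH at EC20 (10 nM final) added afterwards for the enhancer phase.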
TRHR enhancer-1: allosterically enhances the human TRH receptor; P34981; actives 0.66% (n = 360,000); enhancement, % at 2 µM; AID 493056; TRHR cells, fluo-8 calcium fluorescence, EC20 TRH enhancement; in the data active = enhancement above about 30%; note: 0% is about no effect
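TRHR-expressing cells loaded with fluo-8 calcium dye were read kinetically (ex 480/em 530) during compound addition, then stimulated with an EC20 of TRH (10 nM final). Enhancement of the Gq-mediated intracellular calcium response was scored.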
D1 ag: activates the human D1 dopamine receptor | P21728 | HEK293 T-REx D1 cells, calcium flux, agonist mode | activation, % at 2 µM | actives 1% (n = 360,000); note: 0% is about no effect
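Agonism was scored from calcium flux recorded over 180 s (1 read/s) after pintool compound addition, following a 10-cycle baseline. Cells were inducible force-coupled HEK293 TREx D1, plated overnight at 30 C and loaded with no-wash calcium dye.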
D1 potentiator: potentiators of human D1 dopamine receptor; HEK293 TREx D1 cells, calcium flux, dopamine EC20 potentiation; potentiation, % at 10 µM; AID 504651; actives 0.036% (n = 360,000); in the data active = potentiation above about 30%; note: 0% is about no effect
TRHR enhancer-2: human TRH receptor allosteric enhancement confirmation; shares compounds with TRHR enhancer-1; TRH receptor cell assay, enhancer confirmation qHTS; activity change, negative = inhibition, % at 46.1 µM; 970 tested, under 10 active; AID 493076; active = well fitted curve in the direction sought with a large enough effect; inconclusive = small, poorly fitted or top-dose-only effect, or another doubt; inactive = no such curve, though single readings can be large; an effect the other way counts as inactive or inconclusive;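 note: compound effect scored on response to added TRH at EC20 of 10 nM; 0% is about no effect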
TRHR agonist-2: confirmation of human TRH receptor agonists. shares compounds with TRHR enhancer-1. TRHR-expressing cells, agonist activation read-out. Potency, µM (highest dose often 46.1 µM), inactives show at the highest dose activation, hits mostly activators. actives 8% (n = 970). AID 493078; active = well fitted curve in the direction sought with a large enough effect; inconclusive = small, poorly fitted or top-dose-only effect, or another doubt; inactive = no such curve, though single readings can be large; an effect the other way counts as inactive or inconclusive; note: potency is the fitted concentration of half-maximal effect; 0% is about no effect; nearly all actives have a fitted effect of over 75% in size
Active calls of the source: *; ? = inconclusive; / = no result given. Compounds with a hit are over-represented: about 4.6% of the library has one in this group of screens. Cut-off read from the data, not from the text of the source, unless noted: active = activation above about 30%; inactive = the rest.

SMILES | D1 antag | TRHR agonist-1 | TRHR enhancer-1 | D1 ag | D1 potentiator | TRHR enhancer-2 | TRHR agonist-2
Cn1cnnc1SCC(=O)Nc1ccc(S(=O)(=O)N2CCOCC2)cc1 | -6 | 0 | -4 | 0 | / | / | /
Cc1cc(NC(=O)Nc2ccccc2[N+](=O)[O-])n(C)n1 | 3 | 1 | 0 | 2 | 3 | / | /
Cc1c(Nc2nc(-c3cccc([N+](=O)[O-])c3)cs2)c(=O)n(-c2ccccc2)n1C | 2 | 0 | 48* | 0 | -3 | -1 | 1%
CCOC(=O)c1c(NC(=O)COC)sc(C(C)=O)c1C | 1 | 33* | 0 | 2 | -3 | 13 | -1%
O=C(NCCc1ccc(Cl)cc1)c1cc(=O)[nH]c2ccccc12 | 2 | -1 | 43* | 1 | -4 | ? | 2%
O=C(Cc1cccs1)N=Nc1c(O)[nH]c2ccccc12 | -9 | -2 | 43* | 0 | -7 | -4 | 4%
Cc1ccc(S(=O)(=O)N2CCC(=O)N(C(COCc3ccccc3)Cc3ccccc3)CC2)cc1 (stereo unspecified) | 2 | 0 | -3 | 10 | -4 | / | /
CCCn1c2ccccc2c2nnc(SC(CC)C(=O)Nc3sc4c(c3C#N)CCCC4)nc21 (stereo unspecified) | / | 25 | 8 | -2 | -3 | 4 | -1%
O=C(C1=NN(c2ccccc2)C2C(=O)N(c3ccccc3)C(=O)C12)c1ccccc1 (stereo unspecified) | -32* | 33* | -5 | 324* | 25 | ? | 18µM*
N#Cc1c(-c2ccc(F)cc2)cc(-c2cccs2)nc1SCC(=O)O | -16 | 0 | 2 | 1 | -1 | / | /
CCc1cccc2sc(NC(=O)C3CC3)nc12 | 4 | 0 | 42* | 2 | -10 | 0 | ?
CCCCn1c(N)c(N(CCOC)C(=O)c2cc(-c3ccco3)nc3ccccc23)c(=O)[nH]c1=O | -4 | 1 | 1 | 0 | -1 | / | /
CCOP(=O)(OCC)c1nc(-c2ccc(Cl)cc2Cl)oc1N1CCCCC1 | 1 | 1 | 5 | 7 | 0 | / | /
COc1ccc(C(=O)NCc2nnnn2-c2ccc(C)c(C)c2)cc1 | -2 | -1 | 68* | 0 | -2 | -3 | 0%
COc1ccc(C)cc1S(=O)(=O)N1CCC2(CC1)OCCN2S(=O)(=O)c1cccs1 | -17 | 0 | 66* | 4 | -4 | ? | 2%
COc1ccc(OC)c(S(=O)(=O)NCc2ccc(N3CCN(C)CC3)cc2)c1 | 0 | 1 | 2 | 4 | 5 | / | /
O=C(O)CC(CC(=O)Nc1ccc(F)c(Cl)c1)c1ccc(Cl)cc1Cl (stereo unspecified) | -3 | 0 | 4 | 4 | 7 | / | /
O=C(NCCS(=O)(=O)N1CCCC1)c1ccccc1 | 29 | -1 | 5 | 3 | 0 | / | /
CC(=O)NS(=O)(=O)c1ccc(NC(=O)c2ccc(Cl)cc2[N+](=O)[O-])cc1 | -7 | 0 | 50* | 2 | -1 | -6 | 5%
COc1cc(NC(=O)[C@@H](NC(=O)N2CCn3c2nc2ccccc23)C(C)C)cc(OC)c1 | 22 | 0 | 43* | -1 | 10 | 1 | 2%
COc1cccc(C(=O)N/N=C(\CC(C)C)c2ccccc2)c1 | 15 | -1 | -3 | 2 | -7 | / | /
CC(Oc1ccccc1)C(=O)N1CCN(c2ccc(N3CCCCC3)nn2)CC1 (stereo unspecified) | -12 | 0 | 3 | 2 | -2 | / | /
COc1ccc(-c2coc3c(CN4CCCCC4)c(O)c(CN4CCCCC4)c(O)c3c2=O)cc1 | -24 | -1 | 1 | 0 | -5 | / | /
CC(C)OP(=O)(OC(C)C)C1(NS(=O)(=O)c2ccc(Cl)cc2)C=C(Cl)C(=O)C(Cl)=C1 | -5 | -1 | 1 | 11 | 2 | / | /
NC(=O)CSc1nnc(-c2ccc(S(=O)(=O)N3CCCCC3)cc2)n1-c1ccccc1 | -4 | 0 | 50* | 3 | 7 | ? | -1%
Cc1ccc(CNC(=O)C2CCCN2S(=O)(=O)c2ccc(F)cc2)cc1 (stereo unspecified) | 13 | -1 | 47* | 0 | -5 | -4 | 2%
Cc1ccc(SCc2cc(=O)[nH]c(Nc3nc(C)c4cccc(C)c4n3)n2)cc1 | 5 | 0 | 1 | 2 | -5 | / | /
